Assay outcomes from PubChem BioAssay.
Sampled rows, rich in hits. Any-hit rate of the full collection: about 11%.
Autophagy mod: autophagy modulation, high-content screen | MEF GFP-LC3 puncta imaging; test concentration mostly 10 µM | calls only at 10 µM (by protocol) | 190,000 compounds, 0.98% hits;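 active = percentage of spot-positive cells more than 3 SD above its plate mean, without a fluorescence outlier flag or 80% toxicity; inconclusive = no clear call, values can overlap the other calls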;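 note: spot-positive cell cutoff set from DMSO-treated cells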
WT yeast gro inh: growth inhibition of WT yeast, mitochondrial fusion screen; inhibition, % at 10 µM; mitochondrial fusion phenotypic screen, WT strain; 190,000 compounds, 2.1% hits; AID 1362; in the data active = inhibition above about 58%; tested in S. cerevisiae
INS promoter inh: TRM-6 insulin promoter activity inhibition. TRM-6 cells (human fetal islet line), insulin promoter-eGFP reporter, imaging; reporter expression induced with tamoxifen. inhibition, % at 2 µM. 130,000 compounds, 0.9% hits. AID 1273;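 active = inhibition above the mean plus 3 SD, with well images judged a real hit on visual review, cut at about 60% in these data, passing the limit was not always enough; inconclusive = inhibition over the cutoff but images rejected on review; inactive = inhibition not above the cutoff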
L major viab: Leishmania major promastigote growth inhibition. AID 1063. 200,000 compounds, 9% hits. inhibition, % at 10 µM. Leishmania major promastigotes, resazurin fluorescence viability; in the data active = inhibition above about 50%;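 note: promastigotes grown with compound for 44 hours at 28 °C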
Insulin prom up: MIN6 insulin promoter up-regulation. MIN6 insulin promoter-GFP reporter, high-content imaging; stronger effect = higher value. z-score at 5 µM. 190,000 compounds, 0.3% hits. AID 1625;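 active = z-score above 3 at 5 µM with at least 500 cells counted in the well; inconclusive = wells under 500 cells, flagged as cytotoxic or low count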
* = called active by the depositor; i = inactive; u = inconclusive; x = no result given; + = active, no number.

SMILES	Autophagy mod	WT yeast gro inh	INS promoter inh	L major viab	Insulin prom up
COc1cccc(-n2nnnc2SCC(=O)Nc2ccc(C(C)=O)cc2)c1	i	-13	-86	2	0.01
Cc1ccc[n+](CC(=O)/C=C2\N(C)c3ccccc3C2(C)C)c1	i	11	13	3	0.25
CCC(=O)NC(=S)NNC(=O)c1ccc(OC)cc1	i	-26	-50	0	-0.61
c1ccc(-c2nc(NCC3CCCO3)c3ccccc3n2)nc1 (centres undefined)	i	18	64	100*	-0.89
COc1ccccc1/C=C/C(=C1/C(=O)N(c2ccccc2)N=C1C)c1ccc(C)cc1	i	3	71*	40	-0.02
Cc1cc(N2CCN(C)CC2)nc2ccc(NC(=S)N3CCN(c4ccc(Cl)cc4)CC3)cc12	i	97*	-164	100*	-0.94
O=C(NC1CCN(Cc2ccccc2)CC1)c1ccc(N2CC3CC(C2)c2cccc(=O)n2C3)c([N+](=O)[O-])c1 (centres undefined)	i	-4	-8	-5	-0.97
O=C(c1ccccc1)c1ccccc1N/C=C/c1nnnn1-c1ccccc1	i	25	-12	54*	x
CS(=O)(=O)NCC(c1cccnc1)N1CCN(c2ccc(F)cc2)CC1 (centres undefined)	i	11	32	45	-0.31
Brc1ccccc1OCCCCCN1CCOCC1	i	19	x	93*	-0.57
COCc1cc(C)nc(N/N=C/c2ccc(-c3ccc(Cl)cc3[N+](=O)[O-])o2)c1C#N	i	-3	x	1	0.08
CC(=O)Nc1cccc(C(=O)N2CCN(Cc3ccccc3)CC2)c1	i	11	50	5	0.78
COc1ccc(CN2CCC(CO)(CCOc3ccccc3)CC2)cc1C	i	15	x	85*	1.8
CCc1ccc(C(=O)N2CCC(c3nc4ccccc4s3)CC2)cc1	i	0	-3	87*	-0.22
COCCNCCOc1ccc(C)cc1[N+](=O)[O-]	i	13	x	1	x
COc1cc(/C=N/n2c(-c3ccc4c(c3)NC(=O)CO4)csc2=Nc2cccc(C)c2)ccc1O	i	30	31	92*	-0.74
CCOC(=O)N1CCC(N2CCCC(CO)(Cc3cccc(Cl)c3)C2)CC1 (centres undefined)	i	25	x	87*	0.01
CCOc1cccc(SCc2noc(C(=O)NCC3CCCO3)c2C(=O)O)c1 (centres undefined)	i	-6	27	-4	1.4
CCOc1ccc2nc(N(CCN(CC)CC)C(=O)c3cccc([N+](=O)[O-])c3)sc2c1	i	-13	x	10	0.01
CSc1ccc(S(=O)(=O)N2CCN(Cc3ccc4c(c3)OCO4)CC2)cc1	i	30	29	82*	x
CC(NCc1ccc(F)cc1)C(=O)Nc1cc(S(=O)(=O)N2CCCCC2)ccc1Cl (centres undefined)	i	2	x	62*	-1
CCOC(=O)c1cnc(/N=C/N(C)C)s1	i	-5	x	3	1
CN(Cc1ccccc1)S(=O)(=O)c1ccc(N2CCOCC2)nc1	x	x	x	x	-0.03
CC1CCCN(C2=C(NS(=O)(=O)c3ccc(Cl)cc3)C(=O)c3ccccc3C2=O)C1 (centres undefined)	i	15	-2	56*	-0.02
O=C(Cn1cc(F)c(=O)[nH]c1=O)NCCO	i	-6	x	-2	0.07
SMILES	Autophagy mod	WT yeast gro inh	INS promoter inh	L major viab	Insulin prom up
CCN1CC(C)C(O)(c2ccccc2)CC1C (centres undefined)	i	-6	-59	79*	-1.1
CNC(=S)N1CCn2cccc2C1c1ccc(F)cc1 (centres undefined)	i	-13	x	-5	0.34
COc1c(C)cc(C(=O)C2CCCN(C(=O)c3ccc4cc[nH]c4c3)C2)cc1C (centres undefined)	i	5	x	65*	0.21
CC1=C(C)/C(=N\OS(=O)(=O)c2ccccc2)C=CC1=O	i	80*	-183	101*	x
Cc1cc(=O)n(-c2ccc(Cl)cc2)c(=O)[nH]1	i	-9	x	-4	0.44
CCOC(=O)/C(C#N)=C1\Nc2ccccc2N=C1N(CC(C)C)CC(C)C	i	76*	-36	81*	0.4
Cc1ccc(S(=O)(=O)NCCC(=O)NCc2ccco2)cc1	i	0	44	-6	-0.24
CC(C)C(NC(=O)c1ccc(F)cc1)C(=O)OCC(=O)N1CC(=O)Nc2ccccc21 (centres undefined)	i	2	14	68*	0.1
Cc1ccccc1SCCNC(=O)c1ccccc1Br	i	12	-12	-4	-0.65
Cc1cc(C)cc(C(=O)NN2CCN(C)CC2)c1	i	7	x	-2	x
O=C(Nc1ccc2c(c1)CCC2)c1ccc(F)c(S(=O)(=O)N2CCOCC2)c1	i	6	-62	78*	0.26
N#C/C(=C/c1ccc(N2CCCCC2)o1)C(=O)Nc1ccc2ccccc2c1	x	20	-186	16	x
O=c1c2c(nc(NCCO)n1CC1CCCCC1)-c1ccccc1CC21CCCC1	i	69*	23	91*	-0.15
COc1ccccc1CNc1ccc(N2CCCCC2)cc1	i	15	-70	22	x
O=C(OCC(=O)N1CCN(C(=O)c2ccco2)CC1)c1ccccc1OCc1ccc(Cl)cc1	i	11	-31	29	-0.05
COC(=O)C1=C(C)N(c2ccc(Cl)cc2)/C(=C/c2ccc(O)cc2)C1=O	i	-8	x	84*	-0.56
